# Reference: article PMC11062922 (Nature Chemical Biology, 2023)
# Like-named read-outs stand apart in the source and are kept apart here.
# Tests used:
# AAK1 = tested on: AAK1; set-up: species or system human, MV4-11 + K-562 + COLO205 + SK-N-BE2 + OVCAR-8; details: read-out: apparent Kd, compound concentrations: 100 nM and 1000 nM (sheet 'Samples'), n = 1
# BMP2K = tested on: BMP2K; set-up: species or system human, MV4-11 + K-562 + COLO205 + SK-N-BE2 + OVCAR-8; details: read-out: apparent Kd, compound concentrations: 100 nM and 1000 nM (sheet 'Samples'), n = 1
# CSNK2A1;CSNK2A3 = tested on: CSNK2A1;CSNK2A3; set-up: species or system human, MV4-11 + K-562 + COLO205 + SK-N-BE2 + OVCAR-8; details: read-out: apparent Kd, compound concentrations: 100 nM and 1000 nM (sheet 'Samples'), n = 1
# CSNK2A2 = tested on: CSNK2A2; set-up: species or system human, MV4-11 + K-562 + COLO205 + SK-N-BE2 + OVCAR-8; details: read-out: apparent Kd, compound concentrations: 100 nM and 1000 nM (sheet 'Samples'), n = 1
# FLT4 = tested on: FLT4; set-up: species or system human, MV4-11 + K-562 + COLO205 + SK-N-BE2 + OVCAR-8; details: read-out: apparent Kd, compound concentrations: 100 nM and 1000 nM (sheet 'Samples'), n = 1
# RET = tested on: RET; set-up: species or system human, MV4-11 + K-562 + COLO205 + SK-N-BE2 + OVCAR-8; details: read-out: apparent Kd, compound concentrations: 100 nM and 1000 nM (sheet 'Samples'), n = 1
# CLK1 = tested on: CLK1; set-up: species or system human, MV4-11 + K-562 + COLO205 + SK-N-BE2 + OVCAR-8; details: read-out: apparent Kd, compound concentrations: 100 nM and 1000 nM (sheet 'Samples'), n = 1
# GAK = tested on: GAK; set-up: species or system human, MV4-11 + K-562 + COLO205 + SK-N-BE2 + OVCAR-8; details: read-out: apparent Kd, compound concentrations: 100 nM and 1000 nM (sheet 'Samples'), n = 1
# GSK3A = tested on: GSK3A; set-up: species or system human, MV4-11 + K-562 + COLO205 + SK-N-BE2 + OVCAR-8; details: read-out: apparent Kd, compound concentrations: 100 nM and 1000 nM (sheet 'Samples'), n = 1
# GSK3B = tested on: GSK3B; set-up: species or system human, MV4-11 + K-562 + COLO205 + SK-N-BE2 + OVCAR-8; details: read-out: apparent Kd, compound concentrations: 100 nM and 1000 nM (sheet 'Samples'), n = 1
# MELK = tested on: MELK; set-up: species or system human, MV4-11 + K-562 + COLO205 + SK-N-BE2 + OVCAR-8; details: read-out: apparent Kd, compound concentrations: 100 nM and 1000 nM (sheet 'Samples'), n = 1
# NUAK1 = tested on: NUAK1; set-up: species or system human, MV4-11 + K-562 + COLO205 + SK-N-BE2 + OVCAR-8; details: read-out: apparent Kd, compound concentrations: 100 nM and 1000 nM (sheet 'Samples'), n = 1
# PAK4 = tested on: PAK4; set-up: species or system human, MV4-11 + K-562 + COLO205 + SK-N-BE2 + OVCAR-8; details: read-out: apparent Kd, compound concentrations: 100 nM and 1000 nM (sheet 'Samples'), n = 1
# PKN1 = tested on: PKN1; set-up: species or system human, MV4-11 + K-562 + COLO205 + SK-N-BE2 + OVCAR-8; details: read-out: apparent Kd, compound concentrations: 100 nM and 1000 nM (sheet 'Samples'), n = 1
# PKN3 = tested on: PKN3; set-up: species or system human, MV4-11 + K-562 + COLO205 + SK-N-BE2 + OVCAR-8; details: read-out: apparent Kd, compound concentrations: 100 nM and 1000 nM (sheet 'Samples'), n = 1
# PRKAG1 = tested on: PRKAG1; set-up: species or system human, MV4-11 + K-562 + COLO205 + SK-N-BE2 + OVCAR-8; details: read-out: apparent Kd, compound concentrations: 100 nM and 1000 nM (sheet 'Samples'), n = 1
# Q6ZSR9 = Q6ZSR9 (human, UniProt Q6ZSR9); set-up: species or system MV4-11 + K-562 + COLO205 + SK-N-BE2 + OVCAR-8; details: read-out: apparent Kd, compound concentrations: 100 nM and 1000 nM (sheet 'Samples'), n = 1
# SIK2 = tested on: SIK2; set-up: species or system human, MV4-11 + K-562 + COLO205 + SK-N-BE2 + OVCAR-8; details: read-out: apparent Kd, compound concentrations: 100 nM and 1000 nM (sheet 'Samples'), n = 1
# CLK4 = tested on: CLK4; set-up: species or system human, MV4-11 + K-562 + COLO205 + SK-N-BE2 + OVCAR-8; details: read-out: apparent Kd; compound concentrations: 100 nM and 1000 nM (sheet 'Samples'), CATDS: 1.6953828831644601E-2; n = 1
# Q6ZSR9, sequence (Q6ZSR9 whole entry, looked up): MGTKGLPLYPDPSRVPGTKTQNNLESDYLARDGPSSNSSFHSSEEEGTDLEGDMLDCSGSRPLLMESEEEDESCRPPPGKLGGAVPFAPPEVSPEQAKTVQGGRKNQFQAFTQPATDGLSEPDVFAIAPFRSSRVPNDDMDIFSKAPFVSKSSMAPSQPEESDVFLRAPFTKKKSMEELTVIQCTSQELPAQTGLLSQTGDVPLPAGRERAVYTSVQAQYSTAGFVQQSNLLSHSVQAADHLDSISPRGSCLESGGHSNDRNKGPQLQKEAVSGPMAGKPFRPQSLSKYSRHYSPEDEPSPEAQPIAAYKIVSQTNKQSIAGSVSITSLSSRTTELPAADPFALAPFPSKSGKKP
structure (smiles),measurement,setting,value
Cc1ccc(Nc2ccnc(Nc3ccc4c(c3)CS(=O)(=O)C4)n2)cc1O.Cl [GW579362A],potency estimated from few doses,AAK1; CATDS: 3.1485270896706399E-2,1060 nM
same,potency estimated from few doses,BMP2K; CATDS: 2.75119720973705E-2,1640 nM
same,potency estimated from few doses,CSNK2A1;CSNK2A3; CATDS: 3.1042037667094801E-2,1100 nM
same,potency estimated from few doses,CSNK2A2; CATDS: 3.7509924473465302E-2,666 nM
same,potency estimated from few doses,FLT4; CATDS: 3.6167271282575603E-2,729 nM
same,potency estimated from few doses,RET; CATDS: 5.0599670871917801E-2,349 nM
CCOC(=O)N1CCC(n2cnc(-c3ccc(F)cc3)c2-c2ccnc(N)n2)CC1 [SB-219952],potency estimated from few doses,AAK1; CATDS: 1.33097974797153E-2,454 nM
same,potency estimated from few doses,BMP2K; CATDS: 1.0000193686827899E-2,867 nM
same,potency estimated from few doses,CLK1; CATDS: 1.18597213826205E-2,578 nM
same,potency estimated from few doses,CSNK2A1;CSNK2A3; CATDS: 1.2357704080210899E-2,529 nM
same,potency estimated from few doses,CSNK2A2; CATDS: 1.08103941261705E-2,715 nM
same,potency estimated from few doses,FLT4; CATDS: 1.0948126782386601E-2,694 nM
same,potency estimated from few doses,GAK; CATDS: 1.8528073728162099E-2,245 nM
same,potency estimated from few doses,GSK3A; CATDS: 1.9129432777521899E-2,232 nM
same,potency estimated from few doses,GSK3B; CATDS: 1.5651651675632799E-2,331 nM
same,potency estimated from few doses,MELK; CATDS: 7.6939005676200604E-3,1970 nM
same,potency estimated from few doses,NUAK1; CATDS: 9.2511282375558092E-3,1070 nM
same,potency estimated from few doses,PAK4; CATDS: 1.1415940389083201E-2,630 nM
same,potency estimated from few doses,PKN1; CATDS: 1.0348059231995501E-2,795 nM
same,potency estimated from few doses,PKN3; CATDS: 9.8185291638943593E-3,909 nM
same,potency estimated from few doses,PRKAG1; CATDS: 1.03550294618252E-2,794 nM
same,potency estimated from few doses,Q6ZSR9; CATDS: 1.30827275923428E-2,470 nM
same,potency estimated from few doses,RET; CATDS: 1.35684167881036E-2,436 nM
same,potency estimated from few doses,SIK2; CATDS: 1.0490419954407099E-2,769 nM
O=C1NC(=O)/C(=C/c2ccc3ncccc3c2)S1 [RO4603632-000],potency estimated from few doses,CSNK2A1;CSNK2A3; CATDS: 0.36519548051145401,279 nM
same,potency estimated from few doses,CSNK2A2; CATDS: 0.36768987461520503,276 nM
CN(c1ccc(NC(=O)Nc2cccc(Cl)c2)cc1)c1ccnc(N)n1.Cl [GW830707A],potency estimated from few doses,AAK1; CATDS: 1.09630092870236E-2,1150 nM
same,potency estimated from few doses,CLK1; CATDS: 2.1787512742807501E-2,42 nM
same,potency estimated from few doses,CLK4,90.4 nM
same,potency estimated from few doses,CSNK2A1;CSNK2A3; CATDS: 1.0372533520716E-2,1990 nM
same,potency estimated from few doses,CSNK2A2; CATDS: 1.04920498001006E-2,1760 nM
same,potency estimated from few doses,GAK; CATDS: 2.5195285382478599E-2,29.6 nM
same,potency estimated from few doses,GSK3A; CATDS: 2.1035735190854499E-2,46.1 nM
same,potency estimated from few doses,GSK3B; CATDS: 1.8960420623414999E-2,62.2 nM
same,potency estimated from few doses,MELK; CATDS: 1.02944782662895E-2,2160 nM
same,potency estimated from few doses,NUAK1; CATDS: 1.06533204099584E-2,1510 nM
same,potency estimated from few doses,PAK4; CATDS: 1.12669730748303E-2,911 nM
same,potency estimated from few doses,PKN1; CATDS: 1.22442733693101E-2,482 nM
same,potency estimated from few doses,PKN3; CATDS: 1.09744327233877E-2,1140 nM
same,potency estimated from few doses,PRKAG1; CATDS: 2.2358938635015799E-2,39.4 nM
same,potency estimated from few doses,Q6ZSR9; CATDS: 1.11912324380908E-2,964 nM
same,potency estimated from few doses,RET; CATDS: 1.6938963358117499E-2,90.7 nM
same,potency estimated from few doses,SIK2; CATDS: 1.7275561883006999E-2,84.5 nM
